Source: PubChem BioAssay
Shown are actives, neighbours in structure and some others; about 12% of the full set was active somewhere.
PLK1 PBD block: inhibitors of human PLK1 polo-box domain binding. P53350. Plk1 PBD binding of FITC phosphopeptide, fluorescence polarization. Potency, µM, for inactives: max response, negative = inhibition, most hits filed as inhibitors. actives 2.8% (n = 360,000). AID 720504; note: series mostly up to about 57 µM; nearly all actives have a fitted effect of over 65% in size
Target sequence (P53350 whole entry, looked up, the tested form may be a part): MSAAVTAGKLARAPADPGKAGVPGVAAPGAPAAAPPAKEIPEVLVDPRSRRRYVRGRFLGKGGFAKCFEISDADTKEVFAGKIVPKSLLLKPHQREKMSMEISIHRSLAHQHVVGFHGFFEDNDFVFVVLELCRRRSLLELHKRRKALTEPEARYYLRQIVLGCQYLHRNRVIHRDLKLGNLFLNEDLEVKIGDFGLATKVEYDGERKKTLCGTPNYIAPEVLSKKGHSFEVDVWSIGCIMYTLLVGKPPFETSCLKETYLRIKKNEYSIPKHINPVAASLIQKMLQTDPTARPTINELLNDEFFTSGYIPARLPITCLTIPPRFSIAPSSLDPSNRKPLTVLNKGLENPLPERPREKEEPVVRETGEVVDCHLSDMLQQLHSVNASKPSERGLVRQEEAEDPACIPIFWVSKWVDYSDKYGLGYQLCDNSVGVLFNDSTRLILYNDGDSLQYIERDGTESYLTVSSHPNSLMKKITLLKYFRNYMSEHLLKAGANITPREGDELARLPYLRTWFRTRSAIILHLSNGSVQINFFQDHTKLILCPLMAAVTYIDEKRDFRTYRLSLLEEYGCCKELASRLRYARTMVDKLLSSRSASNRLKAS
Sfp PPTase inh: inhibitors of Bacillus subtilis Sfp phosphopantetheinyl transferase | Potency, µM, for inactives: largest response in the series, negative = inhibition, hits mostly inhibitors | Biochemical Sfp PPTase activity, qHTS | Q9F4F7 | actives 3.5% (n = 310,000) | AID 1490;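 note: the enzyme is Sfp with the accession as filed and its product quenches rhodamine fluorescence; 0% = enzyme reaction without inhibitor and -100% = no enzyme wells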
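Reaction rates are the 30-min fluorescence difference (ex 525, em 598 nm) in wells containing 15 nM Sfp, 5 uM rhodamine-CoA and 12.5 uM BHQ-2-YbbR at pH 7.6 with 10 mM MgCl2.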
ALDH1A1 block: ALDH1A1 (human) enzyme inhibition. P00352. Purified ALDH1A1, NADH fluorescence, propionaldehyde substrate. Potency, µM (series often up to 75.3 µM), inactives show top-dose activity, negative = inhibition, most hits filed as inhibitors. actives 7.3% (n = 220,000). AID 1030; active = well fitted inhibition curve with a large enough effect, not every such curve was filed as active; inconclusive = small, poorly fitted or top-dose-only effect, or another doubt; inactive = no such curve, though single readings can be large or run the other way;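 note: plate controls were no enzyme wells and a reference inhibitor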
RORg inh: ROR gamma (mouse) transcription inhibition. Potency, µM (doses to about 53.6 µM), without a hit: at the highest dose activity change, negative = inhibition, usual class: inhibitors. P51450. actives 5.4% (n = 310,000). Drosophila S2 Gal4-RORgamma UAS-luciferase reporter, 20 h. AID 2551; note: nearly all actives have a fitted effect of over 60% in size
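Schneider cells (Drosophila), stable Gal4 DBD–ROR gamma + UAS-luc; 1 hr cmpd preincubation; Cu2+ induction 700 uM final; 20 hr ambient; luminescence.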
Gal4-VP16 FLuc: Gal4-VP16 reporter inhibition counter-screen. Drosophila S2 Gal4-VP16 UAS-luciferase, luminescence, 20 h. Potency, µM (highest dose often 53.6 µM), for inactives: at the highest dose activity, negative = inhibition, most hits filed as inhibitors. actives 3.5% (n = 310,000). AID 2546;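 note: Gal4-VP16 expression switched on by copper sulfate through the metallothionein promoter; nearly all actives have a fitted effect of over 50% in size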
Active calls of the source: *; i = inactive; ? = inconclusive; . = not tested or not shown; [ ] = remark or other dose. Unless noted, calls come from the whole dose curve; as a rule, active = well fitted curve in the direction sought with a large enough effect; inconclusive = small, poorly fitted or top-dose-only effect, or another doubt; inactive = no such curve, though single readings can be large; an effect the other way counts as inactive or inconclusive. Unless noted, % is set by controls: 0 for no effect and ±100 for the full control effect; potency is the fitted concentration of half-maximal effect.

SMILES	PLK1 PBD block	Sfp PPTase inh	ALDH1A1 block	RORg inh	Gal4-VP16 FLuc
CCCCn1nnnc1C(c1cccc2ccccc12)N1CCN(C/C=C/c2ccccc2)CC1 (stereo not drawn)	-2.8%	.	.	.	.
Cn1cccc1C(=O)N1CCC[C@@]2(CCN(Cc3ccccc3)C2)C1	.	10.3%	-8.8%	5.6%	4.2%
Cc1cc(C)c(S(C)(=O)=O)c(Oc2ccc(C(C)(C)C)cc2)n1	-6.9%	-3.4%	15.8µM*	-1.1%	0.4%
O[C@H]1C[C@H](c2ccccc2)N(CC2CCCCC2)C[C@@H]1n1cc(C2CC2)nn1	1.5%	.	.	.	.
CC(C)C[C@@H](CN1CCC[C@H]1CN1C(=O)C(=O)NC[C@@H]1Cc1ccccc1)N1C[C@H](Cc2ccccc2)N(CC2CCCCC2)C(=O)C1=O	-6.6%	.	.	.	.
N=c1n(Cc2ccc(Cl)cc2)c2ccccc2n1CC(O)COc1ccccc1 (stereo not drawn)	-10.1%	-3.7%	9.7%	4.3%	3.9%
CN(CCc1cn[nH]c1)Cc1nc(C(c2ccccc2)c2ccccc2)no1	-5.1%	17.6%	-8.7%	10µM*	?
Cc1ccc(C(=O)COC(=O)CN2C(=O)C3C4CCC(C4)C3C2=O)cc1[N+](=O)[O-] (stereo not drawn)	0.0%	6.2%	20µM*	26.8%	-13.8%
COc1ccc(S(=O)(=O)N2CCCCC2)cc1NC(=O)c1cccc(S(=O)(=O)N2CC(C)OC(C)C2)c1 (stereo not drawn)	-5.2%	.	.	.	.
O=C1NC[C@H](CCCCN2C[C@H](Cc3ccccc3)N(CCc3ccccc3)C(=O)C2=O)N(CCC2CCCCC2)C1=O	-11.5%	.	.	.	.
O=C(Nc1ccc2c(c1)OCCO2)C1c2ccccc2OCC(=O)N1CCCN1CCOCC1 (stereo not drawn)	-4.6%	.	.	.	.
COc1ccccc1C(=O)NC(=O)COC(=O)CN1C(=O)NC(C)(C)C1=O	6.1%	.	.	.	.
O=C(N/N=C/c1ccc(N2CCOCC2)c([N+](=O)[O-])c1)c1ccc(F)cc1	-3.1%	7.3%	5.01µM*	-7.5%	2.7%
Cn1cc(-c2nnnn2-c2cccc(C(F)(F)F)c2)c(C(F)(F)F)n1	-6.3%	14.5%	?	10µM*	-3.6%[0.365 µM]
CC(C)C(=O)NNc1nc2ccccc2s1	-5.0%	19.5%	17.6%	-5.3%	3.9%
O=C1C2CC(O)CN2C(=S)N1Cc1ccccc1 (stereo not drawn)	?	50.1µM*	.	-0.2%	-8.7%
CCOc1ccc(OCc2ccc(C(=O)Nc3cccnc3)o2)cc1	-12.5%	-14.2%	-7.2%	21.7%	-8.0%
CCC/C=C(\CCC)C(NC(=O)OCC(C)C)c1ccccc1 (stereo not drawn)	.	30.5%	4.5%	2.3%	-4.0%
COc1ccc(/C=C2\CCCC3C2=NC(=S)NC3c2ccc(OC)cc2)cc1 (stereo not drawn)	-12.7%	-47.1%	8.91µM*	6.31µM*	12.6µM*
Cc1ccc2c(c1)c1c3n2CCN=C3CCC1	-7.4%	3.5%	-6.1%	11.2µM*	?
CC(=O)Oc1ccc(Cn2c(C)c(C(=O)NC3CC3)sc2=O)cc1	0.2%	.	.	.	.
CCNC(=O)NC(=O)COC(=O)c1ccccc1SCC(=O)NC(=O)NCC	2.67µM*	?	i	13.1%	9.9%
C[C@H](CO)N1C[C@H](C)[C@@H](CN(C)Cc2ccc3cccnc3c2)OCc2cnnn2CCCC1=O	-19.3%	.	.	.	.
NC(Cc1cccc(-c2ccccc2CP(=O)(O)O)c1)C(=O)O (stereo not drawn)	.	.	5.7%	.	.
O=C(Nc1ccccc1SC(=O)c1ccccc1)c1ccccc1	4.23µM*	.	.	.	.
SMILES	PLK1 PBD block	Sfp PPTase inh	ALDH1A1 block	RORg inh	Gal4-VP16 FLuc
FC(F)(F)Oc1ccccc1C(c1nnnn1-c1ccc2c(c1)OCCO2)N1CCN(C/C=C/c2ccccc2)CC1 (stereo not drawn)	2.2%	.	.	.	.
COc1ccc2[nH]c(=O)c(CN(Cc3nnnn3Cc3ccccc3)CC3CCCO3)cc2c1 (stereo not drawn)	-13.2%	89.1µM*	?	0.3%	23.5%
Cn1cc(-c2ccccc2C(=O)O)c(=O)c2cc(Cl)ccc21	?	9.5%	.	-0.9%	-1.1%
CCOC(=O)c1c(NC(=O)CSc2nnc(C)c(=O)[nH]2)sc(C)c1-c1ccc(C)cc1	23.8µM*	?	.	-20.9%	4.1%
CCC1CCCCN1C(=O)CSc1nnc(-c2ccco2)o1 (stereo not drawn)	-14.0%	-1.7%	20µM*	-6.9%	1.8%
CC(=O)N1CCn2c3c(c4cc(C)ccc42)CCCC31 (stereo not drawn)	-4.0%	-5.9%	-1.8%	15.5%	-5.7%
